Screens (PubChem)
Dicer inh – human Dicer pre-microRNA cleavage inhibition. z-score at 25 µM. cat-ELCCA pre-miR-21 Dicer processing, chemiluminescence; hits give high values. Q9UPY3. 47,000 compounds, 6% hits; in the data active = z-score above about 3, passing the limit was not always enough;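 note: plate controls were vehicle for no effect and no enzyme for full effect; higher signal means more uncleaved substrate so more Dicer inhibition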
Active calls of the source: *. Only a selection was taken, and hits are over-represented in it overall.

`CCOC(=O)c1cc(C(=O)OC)c(C)nc1N1CCCN(Cc2ccc(F)cc2)CC1` gave Dicer inh -0.23.
CSc1sc(NC(=O)Nc2ccc(Cl)cc2)cc1S(=O)(=O)C(C)C was read as Dicer inh 3.9*.
Screening O=S(=O)(c1ccccc1)n1nc(-c2ccccc2)nc1NCc1ccc(Cl)cc1 returned Dicer inh -1.7.
For CCOC(=O)N/N=C(\C)c1ccccc1O the results were Dicer inh 0.81.
CCOC(=O)c1cc(=O)c2c(O)cccc2o1 was read as Dicer inh -0.64.
Screening Cc1n[nH]c(=O)c2noc(/C=C/c3ccc(C(F)(F)F)cc3)c12 returned Dicer inh -0.14.
Screening Cc1ccc(S(=O)(=O)N2CCN(S(=O)(=O)c3ccc4ccccc4c3)CC2)cc1 returned Dicer inh 3.4*.
Screening CN(C)c1ccc(/C=C2\C(=O)Nc3ccccc32)cc1 returned Dicer inh -1.4.
For CC(C)(O)C#Cc1ccc(/C=N/Nc2c(Cl)cc(Cl)cc2Cl)cc1 the results were Dicer inh 2.5.
`COc1ccc(C2Nc3ccccc3NC3=C2C(=O)CC(c2ccc(OC)c(OC)c2)C3)cc1` (centres undefined) gave Dicer inh 2.5.
`Cc1ccc2ncnc(NC(CC(C)C)C(=O)O)c2c1` (centres undefined) gave Dicer inh -0.97.
`CC(=O)c1cc([N+](=O)[O-])c(Nc2ccc(Cl)cc2)s1` gave Dicer inh 4.8*.
CN(C(=O)CSc1ccccn1)c1c2c(nn1C)CCCC2 was read as Dicer inh -0.84.
Screening CCOc1ccccc1C(=O)NC(Nc1nc2ccccc2s1)(C(F)(F)F)C(F)(F)F returned Dicer inh -1.7.
COc1ccc(CN2CCN(Cc3c[nH]c4ccccc34)CC2)c(OC)c1 was read as Dicer inh 2.4.
`COc1cccc(/C=C2/SC(=S)N(C)C2=O)c1O` gave Dicer inh 7.7*.
For Cc1nc2sc3c(N4CCCC4)ncnc3c2c2c1COC(C)(C)C2 the results were Dicer inh -0.27.
For Clc1cnccn1 the results were Dicer inh -0.34.
For CSc1nc(NC(=O)NS(=O)(=O)Oc2ccc(Cl)cc2Cl)nc(C23CC4CC(CC(C4)C2)C3)n1 the results were Dicer inh 1.3.
For O=C(O)Cn1c(SCc2ccccc2)nc2ccccc21 the results were Dicer inh 1.2.
`COC(=O)c1sccc1Oc1ccc(C(F)(F)F)cc1NC(=O)c1cnn(-c2ccccc2)c1C(F)(F)F` gave Dicer inh -1.1.
CS/C(Nc1cccc(C(F)(F)F)c1)=C(/C#N)S(=O)(=O)c1ccc(Cl)cc1 was read as Dicer inh 0.86.
Screening CCc1cc(-c2[nH]ncc2-c2ccc(OC)cc2)c(O)cc1O returned Dicer inh 0.83.
For Cc1cc(Cl)ccc1NCN1C(=O)CCC1=O the results were Dicer inh 5.2*.
COc1ccc2c(c1)C(C)CC(C)(C)N2C(=O)CSc1ncn[nH]1 (centres undefined) was read as Dicer inh 0.09.
For COc1nc(Nc2ccc(F)cc2)nc(OC)n1 the results were Dicer inh -0.69.
For CC1(C)Cc2c(sc(N)c2C(=O)O)CO1 the results were Dicer inh -1.2.
For Cc1ccc(S(=O)(=O)NC(=O)Nc2scc(C)c2C(=O)c2ccccc2)cc1 the results were Dicer inh -2.1.
Screening CN(n1cnc2ccsc2c1=O)S(C)(=O)=O returned Dicer inh -0.09.
For Cc1cc(NC(=O)c2cc(C)oc2C)on1 the results were Dicer inh 1.1.
Screening COC(=O)C1=C(C)NC2=C(C(=O)CC(c3ccc(Cl)cc3)C2)C1c1ccc(C)cc1 (centres undefined) returned Dicer inh 0.95.
N/C(=N\S(=O)(=O)c1cc(C(F)(F)F)cc(C(F)(F)F)c1)N1CCSCC1 was read as Dicer inh 5.5*.
CSc1nnc2c(n1)OC(c1ccc(OCC(=O)O)cc1)Nc1ccccc1-2 (centres undefined) was read as Dicer inh 0.76.
`COC(=O)c1scc(S(=O)(=O)Cc2ccco2)c1NN=C(C#N)C#N` gave Dicer inh 4.8*.
`CCOC(=O)c1c(C)n(-c2ccc(Br)cc2)c2ccc(O)cc12` gave Dicer inh -0.48.
Screening CCOC(=O)c1cc(-c2ccc(Cl)cc2)nc(Sc2ccc(Cl)cc2)c1C#N returned Dicer inh -1.8.
Screening O=C(Nc1ccc2c(c1)OCCO2)c1cccc(C(=O)Nc2ccc3c(c2)OCCO3)n1 returned Dicer inh -0.09.
`Cc1ccc(OCc2nn3c(-c4ccccc4Cl)nnc3s2)cc1` gave Dicer inh -0.88.
`O=C(O)c1cc(-c2ccccn2)nc2ccccc12` gave Dicer inh -0.85.
For CCC1CCC(=O)C(C2(O)C(=O)Nc3ccccc32)C1 (centres undefined) the results were Dicer inh -2.4.
CCC(CC)c1nc2cc(OC)c(OC)cc2c(=O)o1 was read as Dicer inh 0.71.
Screening O=C1NC(=S)/C(=C/c2ccccc2O)S1 returned Dicer inh -1.5.
Cc1ccc2oc(=O)n(CCCOc3ccc(Br)cc3)c2c1 was read as Dicer inh 3.2*.
Screening COC(=O)c1c(OC)ccc(N=C/C(C(C)=O)=C(\C)O)c1OC returned Dicer inh -0.8.
Screening NC(=S)Nc1ccc(C(F)(F)F)cc1 returned Dicer inh -0.82.
For O=C(CSc1ncn[nH]1)c1ccc(O)cc1O the results were Dicer inh -0.31.
Screening Cc1cc(C)c2c(=O)n(-c3ccccc3)[nH]c2n1 returned Dicer inh -1.5.
`Cc1ccccc1OCc1nc(-c2cccnc2)no1` gave Dicer inh -0.52.
`Cc1ccc(-c2cc(O)cc3sc(=O)oc23)cc1Cl` gave Dicer inh 5.3*.
CCCCCC(=O)Nc1nc2c(s1)CCc1cc(OC)ccc1-2 was read as Dicer inh -4.1.
For c1ccc(Cn2c(NCc3ccccn3)nc3ccccc32)cc1 the results were Dicer inh -0.31.
`O=C(Cn1c(=O)sc2ccccc21)Nc1ccccc1Cl` gave Dicer inh -0.75.
O=C(CCc1nc2ccccc2[nH]c1=O)OCc1cccc(Cl)c1 was read as Dicer inh 2.1.
For CCOC(=O)c1ccc(NC2SC(=O)NC2=O)cc1 (centres undefined) the results were Dicer inh -1.2.
`N/C(Cc1csc2ccccc12)=N\O` gave Dicer inh 0.88.
COc1ccc(N2C(=O)C3ON(c4ccccc4)C(c4ccccc4O)C3(C)C2=O)cc1 (centres undefined) was read as Dicer inh 4*.
C[C@@H](NCCc1ccc(O)cc1)[C@@H](O)c1ccc(O)cc1 was read as Dicer inh 9.7*.
For O=C(Nc1cccc(S(=O)(=O)N2CCOCC2)c1)c1cc2sc3ccccc3c2s1 the results were Dicer inh -0.66.
`COc1ccc(S(=O)(=O)Nc2cc(Cl)c3oc(=O)sc3c2)cc1` gave Dicer inh 8.9*.
For Cc1ccccc1NC(=O)Nc1cc(-c2ccccc2)nn1C the results were Dicer inh 3.
CCc1ccc(CN2CCN(S(C)(=O)=O)CC2)cc1 was read as Dicer inh 3.7*.
Screening Cc1cc(C)c2oc(-c3cc(N)ccc3Cl)nc2c1 returned Dicer inh 2.3.
For CCOC(=O)c1cnc2c(C)cc(Cl)cc2c1Cl the results were Dicer inh 2.4.
For CC(C)Cc1ccc(-c2cc(-c3ccc(Cl)cc3)c(C#N)c(=O)[nH]2)cc1 the results were Dicer inh -2.5.
`CCCN(CCC)C1=C(C(=O)c2ccccc2)N(CC(N)=O)S(=O)(=O)c2ccccc21` gave Dicer inh 3.5*.
